Test results from article PMC7826789 (International Journal of Molecular Sciences, 2021).

Test system: PIK3CG

SMILES	Kinases covered
COc1ccc(-c2cc3c(C)nc(N)nc3n([C@H]3CC[C@H](O)CC3)c2=O)cn1 [PFE-PKIS 40]	PIK3CG
Cc1c(Cn2c(C)nn3c(=O)cc(N4CCO[C@H](C)C4)nc23)cccc1C(F)(F)F [GSK2373690]	PIK3CG
CC(C)N1CC(=O)N(C)c2cnc(Nc3cccc(S(=O)(=O)CCN4CCOCC4)c3)nc21 [BI00009348]	PIK3CG
CC(C)C(=O)N[C@@H]1CCN(C(=O)Nc2nc3c(s2)-c2nc(-c4ccccc4Cl)ncc2CC3)C1 [BI00047804]	PIK3CG
NS(=O)(=O)c1cccc(-c2ccc3nccc(-c4cccc(S(N)(=O)=O)c4)c3c2)c1 [GW867253]	PIK3CG
